Data published in PubChem BioAssay AID720517 (National Center for Advancing Translational Sciences (NCATS), 2013).
Records with an inconclusive call do not appear. Where a call stands in place of a potency, no number is given. Activity calls are given as the source filed them. Calls come from the whole dose curve; as a rule, active = well fitted activation curve with a large enough effect; inconclusive = small, poorly fitted or top-dose-only effect; inactive = flat fitted curve, though single readings scatter.

experiment: qHTS for Inhibitors of Cell Surface uPA Generation: FP59 Counterscreen for Cherry-picked Compounds; details: FP59 anthrax toxin cytotoxicity counterscreen, cells; series mostly up to 115 µM

SMILES | Potency
Cc1ccc(C(=O)NNC(=O)CNc2cccc(Cl)c2)cc1 | inactive
CC(=O)c1ccc(N2CCN(C(=S)NCc3ccco3)CC2)cc1 | inactive
COc1cc(NC(=O)CSc2nnc3ccc(-c4ccncc4)nn23)cc(OC)c1 | inactive
Cc1c(C(=O)N2CCN(S(=O)(=O)c3cccs3)CC2)oc2ccc(F)cc12 | inactive
COc1ccc(C(=O)N2CCN(c3ccc(C(C)=O)cc3)CC2)cc1S(=O)(=O)N1CCCC1 | inactive
CC1CCCN(S(=O)(=O)c2cccc([N+](=O)[O-])c2)C1 (centres undefined) | inactive
CC1=NN(C(N)=S)C(=O)C1N=Nc1ccccc1C(=O)O (centres undefined) | inactive
Cc1nc(N2CCN(c3ccc(Cl)cc3)CC2)[nH]c(=O)c1C | inactive
CCCCN(CC(=O)Nc1cccc(S(=O)(=O)N2CCCC2)c1)Cc1nc2ccccc2c(=O)[nH]1 | inactive
CCc1ccccc1NC(=O)CN(C)C(=O)CSc1nnc(Nc2cccc(C)c2C)s1 | inactive
O=C(Nc1ccc(S(=O)(=O)N2CCOCC2)cc1)c1cc(-c2ccccc2O)n[nH]1 | inactive
O=C(c1cc(COc2c(F)cccc2F)on1)N1CCc2ccccc2C1 | inactive
CN(CC(=O)NCc1ccco1)CC(=O)Nc1c(Cl)cccc1Cl | inactive
CCCCn1c(N)c(N(Cc2ccccc2OC)C(=O)COc2ccc(C)cc2)c(=O)[nH]c1=O | inactive
NC(=O)CC(NC(=O)Cc1cccc2ccccc12)c1ccc(N2CCN(c3ccc(F)cc3)CC2)c([N+](=O)[O-])c1 (centres undefined) | inactive
O=C(NC1CCCCC1)C(c1ccco1)N(C(=O)c1csnn1)c1cccc(Cl)c1 (centres undefined) | inactive
CN(/N=C/c1cc(Cl)cc(Cl)c1O)C(=S)NC(C)(C)C | inactive
Cc1ccc(NC(=O)CS(=O)Cc2nc(-c3ccc(C)cc3)oc2C)cc1 (centres undefined) | inactive
COc1ccc(C)cc1NC(=O)CSCc1cc(=O)n2c(C)csc2n1 | inactive
C=CCOC(=O)C1=C[C@H](c2ccc(C(F)(F)F)cc2)[C@@H](CCCO)[C@H](OCC)O1 | inactive

SMILES | Potency
CCCN1CCN(C(=O)CCCn2c(C)c3cnn(-c4ccccc4)c(=O)c3c2C)CC1 | inactive
NC(=O)c1ccccc1NC(=O)CC12CC3CC(CC(C3)C1)C2 | inactive
CCOc1ccccc1N(CC(=O)Nc1ccc(OC)cc1)S(=O)(=O)c1ccccc1 | inactive
COC(=O)/C(C#N)=C\c1c(OC)[nH]c2ccccc12 | inactive
COc1cc(CCC(=O)OCC(=O)Nc2ccc(C)cc2Br)cc(OC)c1OC | inactive
NS(=O)(=O)c1ccc(CCNC(=O)c2ccc(Cl)s2)cc1 | inactive
O=C(Nc1ccc(Cl)cn1)C1CCCN(c2ncnc3c2nc2n3CCCCC2)C1 (centres undefined) | inactive
CC(/C=C/C1(O)C(C)CC(O)CC1(C)C)OC1OC(CO)C(O)C(O)C1O (centres undefined) | inactive
CC(C)(C)n1ncc2c(=O)n(Cc3ccc(Cl)cc3)cnc21 | inactive
CCOc1ccc(Cl)cc1/C=N/NC(=O)c1ccccc1 | inactive
C=C(C)C(=O)O[C@H]1C/C(C)=C\C(=O)/C=C(\C)[C@H](O)[C@@H]2OC(=O)C(=C)[C@@H]21 | inactive
Cc1ccc(C2=NS(=O)(=O)N(C)C(C(=O)NC3CCCC3)=C2)cc1 | inactive
COc1ccc([C@H]2[C@H](C(=O)OC(C)(C)C)N3N=Cc4ccccc4C3C23C(=O)c2ccccc2C3=O)cc1OC (some centres undefined) | inactive
CC(=O)N1CCN(C(=O)CSc2cc(C)c(Br)cc2C)CC1 | inactive
COc1ccccc1C(=O)NCCC(=O)NCC(c1ccc(F)cc1)N1CCOCC1 (centres undefined) | inactive
CC(C)(C)NC(=O)C(c1cccs1)N(C(=O)c1csnn1)c1ccccc1F (centres undefined) | inactive
Cc1cnc(CNC(=O)C2CCC(=O)N(CCc3cccc(F)c3)C2)[nH]1 (centres undefined) | inactive
CC(=O)NCCc1cnc[nH]1 | inactive
Fc1cccc(Cl)c1CSc1ccc(-c2cccnc2)nn1 | inactive
